{"source": "PubChem BioAssay AID1159580", "about": "(chemical genetic matrix, 2015)", "experiment": "chemical genetic growth profiling, strain panel (AID 1159580);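 note: tested at 20 µM; growth read once vehicle control cultures reached saturation at 30 °C; 1 = growth at the plate median or of vehicle wells; lower values mean less growth of the strain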", "conditions": "growth OD", "note": "Hit rate of the full screen: of about 5,500 compounds, about 2,000 (36%) were called active. Another 18% or so got no clear call; they are omitted. Some of the results follow. A number with no mark means an inactive call. Cut-off read from the data, not from the text of the source: active = normalized growth mostly below about 0.91 (no sharp cut-off); inconclusive = no clear call, values can overlap the other calls; inactive = mostly above about 0.92."}
{"smiles": "c1ccc2[nH]c(-c3cscn3)nc2c1", "values": [{"measurement": "normalized growth", "setting": "S. cerevisiae deletion strains, locus YKL068W, hits give low values", "result": 1}, {"measurement": "normalized growth", "setting": "S. cerevisiae deletion strains, locus YKL085W, strain MDH1 (second series), hits give low values", "result": 0.996}, {"measurement": "normalized growth", "setting": "S. cerevisiae deletion strains, locus YKL085W, strain MDH1, hits give low values", "result": 0.996}, {"measurement": "normalized growth", "setting": "S. cerevisiae deletion strains, locus YKL160W, strain elf1, hits give low values", "result": 1.01}, {"measurement": "normalized growth", "setting": "S. cerevisiae deletion strains, locus YKL190W, strain CNB1, hits give low values", "result": 0.993}, {"measurement": "normalized growth", "setting": "S. cerevisiae deletion strains, locus YKR001C, strain vps1, hits give low values", "result": 0.976}, {"measurement": "normalized growth", "setting": "S. cerevisiae deletion strains, locus YKR026C, strain gcn3, hits give low values", "result": 1.02}, {"measurement": "normalized growth", "setting": "S. cerevisiae deletion strains, locus YKR091W, strain srl3, hits give low values", "result": 1.01}, {"measurement": "normalized growth", "setting": "S. cerevisiae deletion strains, locus YLL001W, strain dnm1, hits give low values", "result": 1}, {"measurement": "normalized growth", "setting": "S. cerevisiae deletion strains, locus YLL026W, hits give low values", "result": 1.01}, {"measurement": "normalized growth", "setting": "S. cerevisiae deletion strains, locus YLL041C, strain sdh2, hits give low values", "result": 1.02}, {"measurement": "normalized growth", "setting": "S. cerevisiae deletion strains, locus YLR027C, strain aat2, hits give low values", "result": 1.01}, {"measurement": "normalized growth", "setting": "S. cerevisiae deletion strains, locus YLR039C, strain RIC1, hits give low values", "result": 0.963}, {"measurement": "normalized growth", "setting": "S. cerevisiae deletion strains, locus YLR058C, strain SHM2, hits give low values", "result": 0.997}, {"measurement": "normalized growth", "setting": "S. cerevisiae deletion strains, locus YLR102C, strain apc9, hits give low values", "result": 1.01}, {"measurement": "normalized growth", "setting": "S. cerevisiae deletion strains, locus YLR113W, strain HOG1, hits give low values", "result": 0.985}, {"measurement": "normalized growth", "setting": "S. cerevisiae deletion strains, locus YLR221C, strain rsa3, hits give low values", "result": 0.97}, {"measurement": "normalized growth", "setting": "S. cerevisiae deletion strains, locus YLR258W, strain gsy2, hits give low values", "result": 0.968}, {"measurement": "normalized growth", "setting": "S. cerevisiae deletion strains, locus YLR262C, strain YPT6 (second series), hits give low values", "result": 0.95}, {"measurement": "normalized growth", "setting": "S. cerevisiae deletion strains, locus YLR262C, strain YPT6, hits give low values", "result": 0.968}, {"measurement": "normalized growth", "setting": "S. cerevisiae deletion strains, locus YLR268W, strain sec22, hits give low values", "result": 0.945}, {"measurement": "normalized growth", "setting": "S. cerevisiae deletion strains, locus YLR320W, strain mms22, hits give low values", "result": 0.899}, {"measurement": "normalized growth", "setting": "S. cerevisiae deletion strains, locus YLR330W, strain CHS5, hits give low values", "result": 0.995}, {"measurement": "normalized growth", "setting": "S. cerevisiae deletion strains, locus YLR342W, strain FKS1 (second series), hits give low values", "result": 1.01}, {"measurement": "normalized growth", "setting": "S. cerevisiae deletion strains, locus YLR342W, strain FKS1, hits give low values", "result": 1}, {"measurement": "normalized growth", "setting": "S. cerevisiae deletion strains, locus YLR357W, strain rsc2, hits give low values", "result": 0.984}, {"measurement": "normalized growth", "setting": "S. cerevisiae deletion strains, locus YLR370C, strain arc18, hits give low values", "result": 0.975}, {"measurement": "normalized growth", "setting": "S. cerevisiae deletion strains, locus YLR371W, strain rom2, hits give low values", "result": 1.02}, {"measurement": "normalized growth", "setting": "S. cerevisiae deletion strains, locus YLR384C, strain iki3, hits give low values", "result": 1.01}, {"measurement": "normalized growth", "setting": "S. cerevisiae deletion strains, locus YLR418C, strain cdc73, hits give low values", "result": 0.979}, {"measurement": "normalized growth", "setting": "S. cerevisiae deletion strains, locus YML016C, strain PPZ1, hits give low values", "result": 0.997}, {"measurement": "normalized growth", "setting": "S. cerevisiae deletion strains, locus YML032C, strain rad52, hits give low values", "result": 0.979}, {"measurement": "normalized growth", "setting": "S. cerevisiae deletion strains, locus YML120C, strain ndi1, hits give low values", "result": 1}, {"measurement": "normalized growth", "setting": "S. cerevisiae deletion strains, locus YML124C, strain tub3, hits give low values", "result": "0.636 (active)"}, {"measurement": "normalized growth", "setting": "S. cerevisiae deletion strains, locus YMR058W, strain fet3, hits give low values", "result": 0.993}, {"measurement": "normalized growth", "setting": "S. cerevisiae deletion strains, locus YMR078C, strain ctf18, hits give low values", "result": 1}, {"measurement": "normalized growth", "setting": "S. cerevisiae deletion strains, locus YMR125W, strain sto1, hits give low values", "result": 1.04}, {"measurement": "normalized growth", "setting": "S. cerevisiae deletion strains, locus YMR129W, hits give low values", "result": 1.01}, {"measurement": "normalized growth", "setting": "S. cerevisiae deletion strains, locus YMR205C, strain PFK2, hits give low values", "result": 0.982}, {"measurement": "normalized growth", "setting": "S. cerevisiae deletion strains, locus YMR223W, strain ubp8, hits give low values", "result": 1.02}, {"measurement": "normalized growth", "setting": "S. cerevisiae deletion strains, locus YMR231W, strain pep5, hits give low values", "result": 1.02}, {"measurement": "normalized growth", "setting": "S. cerevisiae deletion strains, locus YMR263W, strain SAP30, hits give low values", "result": 0.973}, {"measurement": "normalized growth", "setting": "S. cerevisiae deletion strains, locus YMR307W, strain GAS1, hits give low values", "result": 0.928}, {"measurement": "normalized growth", "setting": "S. cerevisiae deletion strains, locus YNL067W, strain RPL9B, hits give low values", "result": 0.961}, {"measurement": "normalized growth", "setting": "S. cerevisiae deletion strains, locus YNL071W, strain lat1, hits give low values", "result": 0.954}, {"measurement": "normalized growth", "setting": "S. cerevisiae deletion strains, locus YNL128W, strain TEP1, hits give low values", "result": 1.01}, {"measurement": "normalized growth", "setting": "S. cerevisiae deletion strains, locus YNL153C, strain GIM3, hits give low values", "result": "0.0845 (active)"}, {"measurement": "normalized growth", "setting": "S. cerevisiae deletion strains, locus YNL183C, strain NPR1, hits give low values", "result": 0.927}, {"measurement": "normalized growth", "setting": "S. cerevisiae deletion strains, locus YNL209W, strain ssb2, hits give low values", "result": 0.984}, {"measurement": "normalized growth", "setting": "S. cerevisiae deletion strains, locus YNL233W, strain BNI4, hits give low values", "result": 0.958}, {"measurement": "normalized growth", "setting": "S. cerevisiae deletion strains, locus YNL248C, strain rpa49, hits give low values", "result": 1.01}, {"measurement": "normalized growth", "setting": "S. cerevisiae deletion strains, locus YNL250W, strain rad50, hits give low values", "result": 1.04}, {"measurement": "normalized growth", "setting": "S. cerevisiae deletion strains, locus YNL271C, strain bni1, hits give low values", "result": 1}, {"measurement": "normalized growth", "setting": "S. cerevisiae deletion strains, locus YNL298W, strain CLA4, hits give low values", "result": 1.01}, {"measurement": "normalized growth", "setting": "S. cerevisiae deletion strains, locus YNL307C, strain MCK1, hits give low values", "result": 1}, {"measurement": "normalized growth", "setting": "S. cerevisiae deletion strains, locus YNL322C, strain KRE1 (second series), hits give low values", "result": 0.991}, {"measurement": "normalized growth", "setting": "S. cerevisiae deletion strains, locus YNL322C, strain KRE1, hits give low values", "result": 0.987}, {"measurement": "normalized growth", "setting": "S. cerevisiae deletion strains, locus YNR049C, strain mso1, hits give low values", "result": 1.01}, {"measurement": "normalized growth", "setting": "S. cerevisiae deletion strains, locus YNR052C, strain pop2, hits give low values", "result": 0.983}, {"measurement": "normalized growth", "setting": "S. cerevisiae deletion strains, locus YOL012C, strain htz1", "result": 2.38}, {"measurement": "normalized growth", "setting": "S. cerevisiae deletion strains, locus YOL147C, strain pex11, hits give low values", "result": 1.01}, {"measurement": "normalized growth", "setting": "S. cerevisiae deletion strains, locus YOR001W, strain rrp6, hits give low values", "result": 1}, {"measurement": "normalized growth", "setting": "S. cerevisiae deletion strains, locus YOR061W, strain CKA2, hits give low values", "result": 0.996}, {"measurement": "normalized growth", "setting": "S. cerevisiae deletion strains, locus YOR069W, strain VPS5, hits give low values", "result": 1}, {"measurement": "normalized growth", "setting": "S. cerevisiae deletion strains, locus YOR070C, strain gyp1, hits give low values", "result": 0.991}, {"measurement": "normalized growth", "setting": "S. cerevisiae deletion strains, locus YOR080W, strain dia2, hits give low values", "result": 1.01}, {"measurement": "normalized growth", "setting": "S. cerevisiae deletion strains, locus YOR083W, strain WHI5, hits give low values", "result": 0.977}, {"measurement": "normalized growth", "setting": "S. cerevisiae deletion strains, locus YOR106W, strain vam3, hits give low values", "result": 1.03}, {"measurement": "normalized growth", "setting": "S. cerevisiae deletion strains, locus YOR136W, strain idh2, hits give low values", "result": 0.995}, {"measurement": "normalized growth", "setting": "S. cerevisiae deletion strains, locus YOR144C, strain elg1, hits give low values", "result": 1.02}, {"measurement": "normalized growth", "setting": "S. cerevisiae deletion strains, locus YOR184W, strain ser1, hits give low values", "result": 0.932}, {"measurement": "normalized growth", "setting": "S. cerevisiae deletion strains, locus YOR231W, strain MKK1, hits give low values", "result": 1}, {"measurement": "normalized growth", "setting": "S. cerevisiae deletion strains, locus YOR265W, strain rbl2, hits give low values", "result": 0.997}, {"measurement": "normalized growth", "setting": "S. cerevisiae deletion strains, locus YOR270C, strain vph1, hits give low values", "result": 0.961}, {"measurement": "normalized growth", "setting": "S. cerevisiae deletion strains, locus YOR290C, strain snf2, hits give low values", "result": 0.944}, {"measurement": "normalized growth", "setting": "S. cerevisiae deletion strains, locus YOR316C, strain cot1, hits give low values", "result": 0.998}, {"measurement": "normalized growth", "setting": "S. cerevisiae deletion strains, locus YPL051W, strain arl3, hits give low values", "result": 0.991}, {"measurement": "normalized growth", "setting": "S. cerevisiae deletion strains, locus YPL078C, strain atp4, hits give low values", "result": 0.995}, {"measurement": "normalized growth", "setting": "S. cerevisiae deletion strains, locus YPL106C, strain sse1, hits give low values", "result": 1.08}, {"measurement": "normalized growth", "setting": "S. cerevisiae deletion strains, locus YPL240C, strain hsp82, hits give low values", "result": 0.997}, {"measurement": "normalized growth", "setting": "S. cerevisiae deletion strains, locus YPL241C, strain CIN2, hits give low values", "result": "0.0871 (active)"}, {"measurement": "normalized growth", "setting": "S. cerevisiae deletion strains, locus YPL256C, strain CLN2, hits give low values", "result": 0.957}, {"measurement": "normalized growth", "setting": "S. cerevisiae deletion strains, locus YPR119W, strain clb2, hits give low values", "result": 1.01}, {"measurement": "normalized growth", "setting": "S. cerevisiae deletion strains, locus YPR141C, strain kar3, hits give low values", "result": 1.01}, {"measurement": "normalized growth", "setting": "S. cerevisiae deletion strains, locus YPR163C, strain tif3, hits give low values", "result": 1}, {"measurement": "normalized growth", "setting": "S. cerevisiae deletion strains, locus YPR167C, strain met16, hits give low values", "result": 1}, {"measurement": "normalized growth", "setting": "S. cerevisiae deletion strains, strain wtn01, hits give low values", "result": 0.977}, {"measurement": "normalized growth", "setting": "S. cerevisiae strains, strain wild type, hits give low values", "result": 0.995}]}
